Assay results as given in PubChem BioAssay (EPA / NIEHS).
Results filed as inconclusive are left out. Active and inactive are the calls of the source. How the source made its calls, unless noted: active means hit-call score of the fitted dose curve at least 0.9, where 1 is the maximum; inconclusive means response in the unintended direction; inactive means score below 0.9.

How the values were obtained:
[1] = ATG_TAL_CIS: Attagene CIS-FACTORIAL HepG2 Assay for human TAL Basal Promoter (AID 2282966; active means hit-call score of the fitted dose curve at least 0.9, where 1 is the maximum; inactive means score below 0.9;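 further: background control endpoint measuring basal TAL promoter reporter mRNA not a specific factor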); details: HepG2 Attagene cis-factorial TAL promoter reporter; actives raise or lower the signal
How it was run: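 In this cell-based multiplex, HepG2 liver cells bearing cis-promoter reporter constructs are dosed for 24 hours. Total RNA is reverse-transcribed and amplified, labelled fragments are sized by capillary electrophoresis, and signal changes are fitted bidirectionally versus DMSO.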

[2] = ATG_TGFb_CIS: Attagene CIS-FACTORIAL HepG2 Assay for human Transforming Growth Factor (TGF) (AID 2282967; active means hit-call score of the fitted dose curve at least 0.9, where 1 is the maximum; inactive means score below 0.9); details: HepG2 Attagene CIS TGFb reporter, mRNA transcription; actives raise or lower the signal
How it was run: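 Bidirectional fitting relative to DMSO gave the endpoint. Underlying data: reporter mRNA from HepG2 cells carrying transiently transfected cis-regulated reporter constructs, harvested 24 h after dosing and analyzed by RT-PCR and capillary electrophoresis.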

[3] = ATG_VDRE_CIS: Attagene CIS-FACTORIAL HepG2 Assay for human Vitamin D Receptor Element (VDRE) (AID 2282968; active means hit-call score of the fitted dose curve at least 0.9, where 1 is the maximum; inactive means score below 0.9); details: HepG2 VDRE cis-reporter transcription, actives raise or lower the signal
How it was run: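 In transiently transfected HepG2 liver cells, gain or loss of reporter mRNA after 24 h exposure is scored relative to DMSO, using fluorescence detection by capillary electrophoresis of RT-PCR products.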

[4] = target: Nuclear receptor subfamily 1 group I member 3 (Homo sapiens) (UniProt Q14994); test: ATG_CAR_TRANS: Attagene TRANS-FACTORIAL HepG2 Assay for human Constitutive Androstane Receptor (CAR) (AID 2282969); details: HepG2 Attagene TRANS-FACTORIAL CAR reporter;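 further: activators raise reporter mRNA above DMSO so AC50 marks induction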
How it was run: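 Readout is reporter mRNA induction, quantified by fluorescent primer extension and capillary electrophoresis after RT-PCR. Cells were HepG2 transiently carrying chimeric NR-Gal4 constructs with GAL4-UAS reporters, treated for 24 h; activity scored upward from DMSO.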

[5] = target: Estrogen receptor (Homo sapiens) (UniProt P03372); test: ATG_ERa_TRANS: Attagene TRANS-FACTORIAL HepG2 Assay for human Estrogen Receptor alpha (ERa) (AID 2282970); details: HepG2 Attagene TRANS ERa GAL4 reporter, mRNA
How it was run: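 After 24 h of compound treatment, RNA from HepG2 cells bearing transfected GAL4-UAS reporter constructs is converted to cDNA, amplified and fluorescently labelled. Capillary electrophoresis resolves the ERa-linked reporter; DMSO serves as negative control.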

[6] = target: X-box-binding protein 1 (Homo sapiens) (UniProt P17861); test: ATG_Xbp1_CIS: Attagene CIS-FACTORIAL HepG2 Assay for human X-box Binding Protein 1 (XBP1) (AID 2282972; active means hit-call score of the fitted dose curve at least 0.9, where 1 is the maximum; inactive means score below 0.9); details: HepG2 XBP1 cis-element reporter, Attagene multiplex; actives raise or lower the signal
How it was run: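 Fluorescence-labelled cDNA fragments from reporter transcripts, separated by capillary electrophoresis, give the signal. Source: HepG2 cells transfected with promoter-driven reporter units, harvested 24 h post-dose. DMSO served as reference for bidirectional curve fitting.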

[7] = ATG_M_19_TRANS: Attagene TRANS-FACTORIAL HepG2 Assay for M19 Transcription Factor (Internal Marker) (AID 2282974); details: HepG2 Attagene TRANS-FACTORIAL M19 internal marker reporter
How it was run: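 HepG2 transiently transfected with GAL4-UAS multiplex reporter constructs, exposed 24 h; reporter RNA quantified by RT-PCR, 6-FAM labeling, HpaI digestion and capillary electrophoresis; internal background marker fitted upward versus DMSO.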

[8] = target: Glucocorticoid receptor (Homo sapiens) (UniProt P04150); test: ATG_GR_TRANS: Attagene TRANS-FACTORIAL HepG2 Assay for human Glucocorticoid Receptor (GR) (AID 2282978); details: HepG2 Attagene TRANS GR reporter, mRNA transcription;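 further: activators score as hits since higher reporter transcript over DMSO is fitted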
How it was run: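 HepG2 cells transiently transfected with GAL4-UAS reporter units and exogenous GR-Gal4 chimera, dosed 24 h. Reporter mRNA by RT-PCR, FAM labeling, HpaI digest and capillary electrophoresis; gain-of-signal fit versus DMSO.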

[9] = target: Oxysterols receptor LXR-alpha (Homo sapiens) (UniProt Q13133); test: ATG_LXRa_TRANS: Attagene TRANS-FACTORIAL HepG2 Assay for human Liver X Receptor alpha (LXRa) (AID 2282980); details: HepG2 Attagene TRANS reporter, LXRa transactivation
How it was run: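 Read-out: reporter transcript levels by RT-PCR plus capillary electrophoresis, fluorescence intensity. Transiently transfected HepG2, exogenous NR-GAL4 chimera, GAL4-UAS reporters; 24 h compound exposure. Activity = increase over DMSO negative control.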

[10] = target: Oxysterols receptor LXR-beta (Homo sapiens) (UniProt P55055); test: ATG_LXRb_TRANS: Attagene TRANS-FACTORIAL HepG2 Assay for human Liver X Receptor beta (LXRb) (AID 2282981); details: HepG2 Attagene TRANS GAL4-LXRb reporter, mRNA
How it was run: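 Cells: HepG2, transiently transfected with GAL4-UAS reporter units plus LXRb-Gal4 fusion. Treatment: 24 h. Detection: reporter mRNA by RT-PCR, 6-FAM labelling, HpaI digestion, capillary electrophoresis.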

[11] = target: Hepatocyte nuclear factor 4-alpha (Homo sapiens) (UniProt P41235); test: ATG_HNF4a_TRANS: Attagene TRANS-FACTORIAL HepG2 Assay for human Hepatocyte Nuclear Factor 4 alpha (HNF4a) (AID 2282982); details: HepG2 HNF4a transactivation reporter, mRNA readout
How it was run: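 Transfected HepG2 reporter cells are dosed for 24 h; reporter RNA is reverse-transcribed, amplified, fluorescently labelled and HpaI-digested before CE sizing. Positive-direction fit against DMSO.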

[12] = ATG_M_32_TRANS: Attagene TRANS-FACTORIAL HepG2 Assay for M32 Transcription Factor (Internal Marker) (AID 2282984); details: HepG2 Attagene TRANS M32 internal marker reporter;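 further: transcript level of a background control reporter unit measured by RT-PCR and capillary electrophoresis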
How it was run: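 Using transiently transfected HepG2 cells exposed to test chemicals for 24 h, reporter transcripts are converted to labelled cDNA fragments and quantified by capillary electrophoresis. DMSO defines the activity baseline.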

[13] = target: Nuclear receptor subfamily 4 group A member 2 (Homo sapiens) (UniProt P43354); test: ATG_NURR1_TRANS: Attagene TRANS-FACTORIAL HepG2 Assay for human Nuclear Receptor Related Protein 1 (NURR1) (AID 2282985); details: HepG2 Attagene TRANS reporter, mRNA readout
How it was run: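 Cells: HepG2, transiently transfected. Exposure: 24 h. Detection: fluorescence of labelled RT-PCR products separated by capillary electrophoresis; upward fit versus DMSO.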

[14] = target: Transcriptional activator Myb (Homo sapiens) (UniProt P10242); test: ATG_Myb_CIS: Attagene CIS-FACTORIAL HepG2 Assay for human Myeloblastosis (Myb) Proto-Oncogene Transcription Factor (AID 2282986; active means hit-call score of the fitted dose curve at least 0.9, where 1 is the maximum; inactive means score below 0.9); details: HepG2 Attagene CIS-FACTORIAL Myb reporter transcription; actives raise or lower the signal
How it was run: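 Transiently transfected HepG2 cells carrying a multiplexed cis-promoter reporter set report endogenous Myb activity after 24 h compound exposure. Reporter mRNA is read by RT-PCR with capillary electrophoresis of fluorescent products, fitted bidirectionally against DMSO.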

[15] = target: Bile acid receptor (Homo sapiens) (UniProt Q96RI1); test: ATG_FXR_TRANS: Attagene TRANS-FACTORIAL HepG2 Assay for Farnesoid X Receptor (FXR) (AID 2282979); details: HepG2 Attagene TRANS FXR-GAL4 reporter transcription;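 further: hits raise reporter mRNA above DMSO so AC50 marks FXR activation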
How it was run: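 Read-out: fluorescent reporter transcripts quantified by capillary electrophoresis after RT-PCR of total RNA. Source cells were HepG2 transiently carrying chimeric NR-GAL4 plus GAL4-UAS reporter units, dosed 24 h. Activity fitted upward relative to DMSO baseline.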

[16] = target: Nuclear respiratory factor 1 (Homo sapiens) (UniProt Q16656); test: ATG_NRF1_CIS: Attagene CIS-FACTORIAL HepG2 Assay for human Nuclear Respiratory Factor 1 (NRF1) Orphan Gene (AID 2282987; active means hit-call score of the fitted dose curve at least 0.9, where 1 is the maximum; inactive means score below 0.9); details: HepG2 NRF1 cis-element reporter, Attagene multiplex; actives raise or lower the signal
How it was run: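 HepG2 cells transiently transfected with multiple cis-regulated reporter units, exposed 24 h. Reporter mRNAs measured by RT-PCR, fluorescent labelling, HpaI digestion and capillary electrophoresis; bidirectional fitting against DMSO.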

[17] = ATG_GAL4_TRANS: Attagene TRANS-FACTORIAL HepG2 Assay for GAL4 (Internal Marker) (AID 2282976); details: HepG2 Attagene TRANS GAL4 internal marker reporter
How it was run: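 RT-PCR/capillary electrophoresis readout of reporter mRNA. HepG2, transient MRTU transfection (GAL4-UAS reporters), 24 h compound exposure. Background-control endpoint, positive direction vs DMSO baseline.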

[18] = target: Estrogen-related receptor gamma (Homo sapiens) (UniProt P62508); test: ATG_ERRg_TRANS: Attagene TRANS-FACTORIAL HepG2 Assay for human Estrogen-Related Receptor gamma (ERRg) (AID 2282977); details: HepG2 Attagene TRANS reporter, ERRg transactivation;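 further: hits increase reporter signal over DMSO so potencies reflect activators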
How it was run: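 Transient HepG2 transfectants, 24 h compound exposure, GAL4-UAS reporter mRNA by RT-PCR/6-FAM labelling/capillary electrophoresis; positive direction vs DMSO.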

[19] = target: Steroid hormone receptor ERR1 (Homo sapiens) (UniProt P11474); test: ATG_ERRa_TRANS: Attagene TRANS-FACTORIAL HepG2 Assay for human Estrogen-Related Receptor alpha (ERRa) (AID 2282971); details: HepG2 Attagene TRANS reporter, ERRa transactivation
How it was run: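 Transfected HepG2, 24 h dosing, ERRa-Gal4 chimera driving GAL4-UAS reporter. Readout: reporter mRNA via RT-PCR plus capillary electrophoresis (fluorescence). Positive direction vs DMSO control.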

[20] = ATG_M_06_TRANS: Attagene TRANS-FACTORIAL HepG2 Assay for M06 Transcription Factor (Internal Marker) (AID 2282983); details: HepG2 Attagene TRANS M06 internal marker reporter
How it was run: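 After a 24 h chemical treatment of transfected HepG2, RNA underwent DNase I treatment, reverse transcription and reporter-specific PCR; labelled, HpaI-digested products were sized by capillary electrophoresis. Signal increase relative to DMSO defined activity.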

Measured: AC50

Bile acid receptor (Homo sapiens), sequence (Q96RI1 whole entry, looked up, the tested form may be a part): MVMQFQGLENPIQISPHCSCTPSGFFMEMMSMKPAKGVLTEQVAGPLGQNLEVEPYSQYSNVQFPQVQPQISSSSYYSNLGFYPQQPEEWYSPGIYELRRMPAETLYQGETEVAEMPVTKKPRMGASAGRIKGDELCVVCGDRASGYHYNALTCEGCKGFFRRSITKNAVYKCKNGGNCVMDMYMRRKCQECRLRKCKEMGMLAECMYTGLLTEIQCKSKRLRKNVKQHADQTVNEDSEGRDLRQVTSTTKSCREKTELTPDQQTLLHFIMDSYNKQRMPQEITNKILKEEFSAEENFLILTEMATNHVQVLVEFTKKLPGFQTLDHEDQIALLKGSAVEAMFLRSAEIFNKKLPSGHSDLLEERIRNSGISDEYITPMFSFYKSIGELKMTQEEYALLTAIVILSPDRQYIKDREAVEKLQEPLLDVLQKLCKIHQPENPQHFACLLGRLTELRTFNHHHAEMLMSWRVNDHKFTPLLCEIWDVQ
Oxysterols receptor LXR-beta (Homo sapiens), sequence (P55055 whole entry, looked up, the tested form may be a part): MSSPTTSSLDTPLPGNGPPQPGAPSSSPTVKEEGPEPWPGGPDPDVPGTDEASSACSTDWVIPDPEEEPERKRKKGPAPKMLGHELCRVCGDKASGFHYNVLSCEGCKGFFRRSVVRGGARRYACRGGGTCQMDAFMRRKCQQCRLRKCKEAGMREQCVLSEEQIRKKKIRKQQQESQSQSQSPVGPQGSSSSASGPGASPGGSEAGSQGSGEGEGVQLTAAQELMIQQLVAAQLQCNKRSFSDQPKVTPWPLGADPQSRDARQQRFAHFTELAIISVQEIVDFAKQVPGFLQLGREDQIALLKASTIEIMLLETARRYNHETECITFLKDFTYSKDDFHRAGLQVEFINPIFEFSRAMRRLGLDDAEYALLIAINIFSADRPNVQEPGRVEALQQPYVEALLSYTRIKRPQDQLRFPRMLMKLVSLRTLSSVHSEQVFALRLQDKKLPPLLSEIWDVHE
Glucocorticoid receptor (Homo sapiens), sequence (P04150 whole entry, looked up, the tested form may be a part): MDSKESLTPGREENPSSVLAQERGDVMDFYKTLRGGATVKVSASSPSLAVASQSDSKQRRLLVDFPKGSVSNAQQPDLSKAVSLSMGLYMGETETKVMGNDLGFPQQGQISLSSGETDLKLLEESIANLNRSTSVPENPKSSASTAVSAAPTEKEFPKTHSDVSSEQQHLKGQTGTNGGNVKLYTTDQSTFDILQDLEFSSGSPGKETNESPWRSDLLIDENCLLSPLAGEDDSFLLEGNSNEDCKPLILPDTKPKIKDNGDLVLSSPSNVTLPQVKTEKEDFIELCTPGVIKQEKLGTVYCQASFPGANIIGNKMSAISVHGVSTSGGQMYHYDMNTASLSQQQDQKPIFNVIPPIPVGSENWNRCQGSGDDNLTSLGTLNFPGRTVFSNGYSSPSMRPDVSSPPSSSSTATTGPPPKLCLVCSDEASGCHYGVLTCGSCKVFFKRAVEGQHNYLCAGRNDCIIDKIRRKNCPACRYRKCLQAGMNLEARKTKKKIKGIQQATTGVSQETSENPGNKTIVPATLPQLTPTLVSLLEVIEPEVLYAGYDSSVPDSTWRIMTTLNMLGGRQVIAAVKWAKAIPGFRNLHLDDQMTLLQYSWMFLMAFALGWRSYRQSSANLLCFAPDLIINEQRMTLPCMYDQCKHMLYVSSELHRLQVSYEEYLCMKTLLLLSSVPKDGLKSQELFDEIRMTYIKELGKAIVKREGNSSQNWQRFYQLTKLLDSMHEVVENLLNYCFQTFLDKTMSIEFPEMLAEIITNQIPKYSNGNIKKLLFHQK
Nuclear receptor subfamily 1 group I member 3 (Homo sapiens), sequence (Q14994 whole entry, looked up, the tested form may be a part): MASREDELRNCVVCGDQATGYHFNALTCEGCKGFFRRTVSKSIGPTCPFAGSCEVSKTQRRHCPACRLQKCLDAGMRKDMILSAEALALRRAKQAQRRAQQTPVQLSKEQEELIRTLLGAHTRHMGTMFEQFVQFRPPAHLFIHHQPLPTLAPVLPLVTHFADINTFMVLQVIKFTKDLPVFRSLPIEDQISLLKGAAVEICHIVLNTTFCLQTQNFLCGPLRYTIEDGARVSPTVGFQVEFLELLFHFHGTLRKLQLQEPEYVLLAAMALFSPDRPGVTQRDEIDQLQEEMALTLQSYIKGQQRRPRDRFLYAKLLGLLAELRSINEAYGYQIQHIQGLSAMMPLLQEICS
Transcriptional activator Myb (Homo sapiens), sequence (P10242 whole entry, looked up): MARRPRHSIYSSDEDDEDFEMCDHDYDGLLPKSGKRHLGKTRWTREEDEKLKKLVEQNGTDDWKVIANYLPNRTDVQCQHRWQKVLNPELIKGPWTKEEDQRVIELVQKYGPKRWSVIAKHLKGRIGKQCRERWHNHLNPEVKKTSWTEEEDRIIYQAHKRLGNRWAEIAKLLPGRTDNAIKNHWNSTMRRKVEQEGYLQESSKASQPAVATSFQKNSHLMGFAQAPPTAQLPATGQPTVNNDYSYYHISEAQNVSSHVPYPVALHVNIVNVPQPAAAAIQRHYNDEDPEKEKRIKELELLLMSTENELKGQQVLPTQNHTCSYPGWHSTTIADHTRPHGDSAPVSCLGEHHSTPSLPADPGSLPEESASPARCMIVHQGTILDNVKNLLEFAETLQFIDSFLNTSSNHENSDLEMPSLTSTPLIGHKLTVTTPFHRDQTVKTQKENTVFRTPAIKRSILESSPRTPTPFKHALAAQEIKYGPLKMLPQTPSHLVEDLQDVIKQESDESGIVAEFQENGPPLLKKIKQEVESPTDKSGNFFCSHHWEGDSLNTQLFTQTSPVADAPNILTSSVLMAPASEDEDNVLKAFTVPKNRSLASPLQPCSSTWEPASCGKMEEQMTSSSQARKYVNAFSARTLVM
Nuclear respiratory factor 1 (Homo sapiens), sequence (Q16656 whole entry, looked up): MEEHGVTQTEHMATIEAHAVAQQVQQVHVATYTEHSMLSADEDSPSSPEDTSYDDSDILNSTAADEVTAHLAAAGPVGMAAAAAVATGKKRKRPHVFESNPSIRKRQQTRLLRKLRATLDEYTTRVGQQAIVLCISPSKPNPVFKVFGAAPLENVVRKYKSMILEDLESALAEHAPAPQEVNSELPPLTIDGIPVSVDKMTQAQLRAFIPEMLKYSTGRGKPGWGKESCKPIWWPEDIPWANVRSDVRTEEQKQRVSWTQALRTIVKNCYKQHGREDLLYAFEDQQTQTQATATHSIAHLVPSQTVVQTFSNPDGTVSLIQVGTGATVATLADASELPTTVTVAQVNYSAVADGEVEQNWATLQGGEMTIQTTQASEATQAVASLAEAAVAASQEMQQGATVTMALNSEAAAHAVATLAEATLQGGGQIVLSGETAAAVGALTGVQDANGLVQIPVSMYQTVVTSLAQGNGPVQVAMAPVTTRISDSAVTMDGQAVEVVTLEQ
Nuclear receptor subfamily 4 group A member 2 (Homo sapiens), sequence (P43354 whole entry, looked up): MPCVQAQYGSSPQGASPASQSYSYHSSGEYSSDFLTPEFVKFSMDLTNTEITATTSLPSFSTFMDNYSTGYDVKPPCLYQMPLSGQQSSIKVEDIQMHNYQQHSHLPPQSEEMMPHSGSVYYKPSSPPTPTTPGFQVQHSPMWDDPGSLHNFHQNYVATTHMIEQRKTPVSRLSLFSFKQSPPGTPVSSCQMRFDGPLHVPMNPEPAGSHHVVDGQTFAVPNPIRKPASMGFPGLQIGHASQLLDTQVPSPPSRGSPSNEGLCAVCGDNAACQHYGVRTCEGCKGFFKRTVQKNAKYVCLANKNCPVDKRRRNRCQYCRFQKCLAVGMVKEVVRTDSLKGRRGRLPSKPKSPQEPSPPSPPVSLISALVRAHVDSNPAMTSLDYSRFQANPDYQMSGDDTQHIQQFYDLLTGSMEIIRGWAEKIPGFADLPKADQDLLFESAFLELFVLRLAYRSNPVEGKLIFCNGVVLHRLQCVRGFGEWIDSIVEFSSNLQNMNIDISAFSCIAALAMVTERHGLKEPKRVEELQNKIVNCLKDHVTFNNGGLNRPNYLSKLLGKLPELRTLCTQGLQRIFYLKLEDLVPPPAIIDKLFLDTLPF
Oxysterols receptor LXR-alpha (Homo sapiens), sequence (Q13133 whole entry, looked up, the tested form may be a part): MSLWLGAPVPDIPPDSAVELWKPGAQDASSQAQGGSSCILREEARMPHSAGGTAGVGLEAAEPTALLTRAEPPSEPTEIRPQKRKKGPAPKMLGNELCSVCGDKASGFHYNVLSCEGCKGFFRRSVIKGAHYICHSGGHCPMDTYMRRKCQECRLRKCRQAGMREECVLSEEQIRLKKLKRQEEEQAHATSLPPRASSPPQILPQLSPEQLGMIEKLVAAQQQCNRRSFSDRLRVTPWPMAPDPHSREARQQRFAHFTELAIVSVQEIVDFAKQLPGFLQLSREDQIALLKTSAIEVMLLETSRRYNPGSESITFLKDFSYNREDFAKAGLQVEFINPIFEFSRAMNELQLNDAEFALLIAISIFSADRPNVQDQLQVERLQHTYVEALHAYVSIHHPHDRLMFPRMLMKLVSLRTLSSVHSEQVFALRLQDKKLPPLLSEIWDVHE
Estrogen-related receptor gamma (Homo sapiens), sequence (P62508 whole entry, looked up, the tested form may be a part): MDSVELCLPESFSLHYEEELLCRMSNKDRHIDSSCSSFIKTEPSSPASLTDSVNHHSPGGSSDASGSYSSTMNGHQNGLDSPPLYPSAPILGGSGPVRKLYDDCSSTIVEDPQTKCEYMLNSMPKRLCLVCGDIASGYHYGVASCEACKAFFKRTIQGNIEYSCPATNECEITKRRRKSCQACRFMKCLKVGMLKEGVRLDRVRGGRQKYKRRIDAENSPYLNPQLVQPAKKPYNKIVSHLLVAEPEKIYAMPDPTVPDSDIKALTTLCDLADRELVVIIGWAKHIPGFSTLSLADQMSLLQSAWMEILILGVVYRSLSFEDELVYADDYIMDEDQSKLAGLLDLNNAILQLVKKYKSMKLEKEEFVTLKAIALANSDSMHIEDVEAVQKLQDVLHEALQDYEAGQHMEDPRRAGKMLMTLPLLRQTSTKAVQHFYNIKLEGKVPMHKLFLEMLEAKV
X-box-binding protein 1 (Homo sapiens), sequence (P17861 whole entry, looked up, the tested form may be a part): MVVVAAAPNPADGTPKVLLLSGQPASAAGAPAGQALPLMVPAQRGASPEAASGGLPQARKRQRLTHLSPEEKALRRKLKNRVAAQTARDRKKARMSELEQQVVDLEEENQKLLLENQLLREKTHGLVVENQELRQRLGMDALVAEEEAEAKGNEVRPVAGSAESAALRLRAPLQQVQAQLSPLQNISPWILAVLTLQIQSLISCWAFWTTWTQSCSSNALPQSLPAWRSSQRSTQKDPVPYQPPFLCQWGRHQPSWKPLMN

Cc1ccccc1C=O
not listed: [15] | [16] | [17] | [18] | [19] | [20]
inactive: all other assays above

c1ccc2c(c1)c1cccc3ccc4cccc2c4c31
not listed: [9] | [10] | [13] | [17] | [18] | [19] | [20]
inactive: all other assays above

Clc1cccc(Cl)n1
not listed: [8] | [9] | [13] | [15] | [19] | [20]
inactive: all other assays above

CCC(O)CO (stereo not drawn)
not listed: [10] | [13] | [16] | [18] | [19] | [20]
inactive: all other assays above

CC(C)(C)c1n[nH]c(=S)n(N)c1=O
not listed: [8] | [10] | [12] | [13] | [15] | [17] | [18] | [20]
inactive: all other assays above

NCCNCCN
not listed: [5] | [8] | [9] | [10] | [13] | [15] | [18]
inactive: all other assays above

OCCOc1cccc(OCCO)c1
not listed: [5] | [8] | [9] | [12] | [13] | [15]
inactive: all other assays above

CN(C)CCCN
not listed: [6] | [7] | [9] | [13] | [17] | [18] | [19]
inactive: all other assays above

C=CC(C)(CCC=C(C)C)OC=O (stereo not drawn)
not listed: [8] | [9] | [13] | [15]
inactive: all other assays above

CC1=CCC(O)(C(C)C)CC1 (stereo not drawn)
not listed: [13] | [15] | [16] | [18] | [19]
inactive: all other assays above

CC(=O)Nc1ccc(C)cc1C
not listed: [5] | [8] | [9] | [10] | [13] | [19] | [20]
inactive: all other assays above

O=P(c1ccccc1)(c1ccccc1)c1ccccc1
inactive: [1] | [2] | [4] | [5] | [15] | [20] | [12] | [13] | [14] | [16]
active: [3] 13.1 µM

COCCOCCOCCOCCOCCO
not listed: [5] | [9] | [15] | [16] | [17]
inactive: all other assays above

Cc1ccc(C=O)s1
not listed: [5] | [8] | [10] | [11] | [13] | [15] | [20]
inactive: all other assays above

NC(=O)c1ccccc1Cl
active: [3] 63.3 µM
not listed: [6] | [10] | [11] | [17] | [20]
inactive: all other assays above

CC1=CCC2C(C1)C2(C)C (stereo not drawn)
active: [5] 77.3 µM
not listed: [7] | [9] | [13] | [17] | [18] | [19]
inactive: all other assays above

CCCC(=O)OCCC(C)CCC=C(C)C (stereo not drawn)
not listed: [5] | [8] | [9] | [10] | [13] | [15]
inactive: all other assays above

CCc1ccc(C=O)cc1
not listed: [5] | [9] | [15] | [17]
inactive: all other assays above

CCCCCC(=O)OCCc1ccccc1
not listed: [7] | [8] | [10] | [11] | [13] | [15] | [17] | [18]
inactive: all other assays above

O=C1O[C@@H]2[C@@H](O)[C@H](O)O[C@@H]2[C@H]1O
not listed: [7] | [8] | [9] | [12] | [13] | [15] | [17] | [18]
inactive: all other assays above
